Assay outcomes: PubChem BioAssay, National Center for Advancing Translational Sciences (NCATS)
Compounds with a hit are over-represented: about 0.21% of the library has one in this group of screens.
YjeE inh – qHTS Assay for Inhibitors of YjeE; tRNA threonylcarbamoyladenosine biosynthesis protein TsaE (Escherichia coli (strain …; purified YjeE enzyme, qHTS inhibition assay; Potency, µM; 71,000 tested, 0.05% active
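Purified YjeE (10 uM) with BODIPY Texas Red-labeled ADP probe (2 uM); compounds pin-transferred, 15 min at room temperature. Binding inhibition read as decreased fluorescence polarization; ADP titration as control.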
USP2a inhib – qHTS Assay for Inhibitors of Ubiquitin-specific Protease USP2a | Ubiquitin carboxyl-terminal hydrolase 2 (Homo sapiens), O75604 | USP2a enzymatic assay, qHTS inhibition | Potency, µM (highest dose often 38.3 µM), without a hit: at the highest dose activity change, negative = inhibition, most hits filed as inhibitors | 60,000 tested, 0.1% active; note: potency is the fitted concentration of half-maximal effect; nearly all actives have a fitted effect of over 60% in size
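20 nM USP2 core + cpd, 30 min RT; add 20 nM Ub-PLA2/20 uM NBD C6-HPC; read Ex460/Em535 at 0 h and 2.5 h. Normalized to NEM; qHTS curve fit/classification.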
Casp7 inh – qHTS Assay for Allosteric/Competitive Inhibitors of Caspase-7 | recombinant caspase-7, Ac-DEVD-AFC fluorescence rate | Potency, µM (series often up to 57.5 µM), inactives show top-dose activity change, negative = inhibition, actives largely listed as inhibitors | AID 889, 2007 | 75,000 tested, 0.02% active; active = well fitted inhibition curve with a large enough effect in the main read-out, with a control signal flat, not every such curve was filed as active; inconclusive = small, poorly fitted or top-dose-only effect, or a change in a side signal; note: potency is the fitted concentration of half-maximal effect; % of control where 0% means no effect
BRCT inh red – qHTS Assay for Inhibitors of BRCT-Phosphoprotein Interaction (Red Fluorophore). Breast cancer type 1 susceptibility protein (Homo sapiens), P38398. AID 892, 2007. 75,000 tested, 0.03% active. BRCT-phosphopeptide binding, red fluorescence polarization. Potency, µM (doses to about 76.9 µM), for inactives: top-dose activity change, negative = inhibition, most hits filed as inhibitors; note: % is set by controls: 0 for no effect and ±100 for the full control effect
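Rhodamine-labelled pBACH1 10-mer (100 nM) bound to BRCT domain (100 nM) at pH 7.3; compounds incubated 12 min room temperature, polarization read. Free peptide defines full inhibition; unlabelled decapeptide titrated as control.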
BRCT PPI green – qHTS Assay for Inhibitors of BRCT-Phosphoprotein Interaction (Green Fluorophore) | Breast cancer type 1 susceptibility protein (Homo sapiens), P38398 | BRCA1 BRCT-phosphopeptide binding, green fluorescence polarization | Potency, µM (titrated, usually from 76.9 µM), for the others: at the highest dose activity change, negative = inhibition, hits mostly inhibitors | 75,000 tested, 0.05% active;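 note: potency is the fitted concentration of half-maximal effect; plate controls were peptide without protein for full effect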
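Fluorescence polarization: His-tagged BRCT (~35 kDa BRCA1 C-terminus, 250 nM) bound to 100 nM fluorescein-labeled phosphorylated 10-aa BACH1 peptide, pH 7.3 phosphate buffer with DTT and Tween 20. Compounds incubated 12 min at room temperature; inhibition read as lowered polarization.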
Casp1 inh – qHTS Assay for Allosteric/Competitive Inhibitors of Caspase-1. P29466. Caspase-1 enzyme, Ac-WEHD-AFC fluorogenic rate. Potency, µM (highest dose often 57.5 µM), without a hit: at the top dose activity change, negative = inhibition, hits mostly inhibitors. 75,000 tested, 0.03% active. AID 900, 2007;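 note: potency is the fitted concentration of half-maximal effect; plate controls were vehicle for no effect and no substrate for full effect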
* = called active by the depositor; i = inactive; u = inconclusive; x = not tested or not shown; [ ] = remark or other dose. Unless noted, calls come from the whole dose curve; as a rule, active = well fitted curve in the direction sought with a large enough effect; inconclusive = small, poorly fitted or top-dose-only effect, or another doubt; inactive = no such curve, though single readings can be large; an effect the other way counts as inactive or inconclusive.

SMILES	YjeE inh	USP2a inhib	Casp7 inh	BRCT inh red	BRCT PPI green	Casp1 inh
CCn1nc(-c2ccccc2)nc2c(=O)n(C)c(=O)nc1-2	i	-7.5%	u	-0.7%	-2.2%	0.794µM*
C[C@@H](CO)NC(=O)[C@H]1C=C2c3cccc4[nH]cc(c34)C[C@H]2N(C)C1	i	x	x	x	x	x
C[n+]1c2cc(N)ccc2cc2ccc(N)cc21	x	69.2%	u	-7.8%	1.26µM*	x
C=C(C)[C@H]1[C@H]2OC(=O)[C@@H]1[C@]1(O)C[C@H]3O[C@]34C(=O)O[C@H]2[C@]14C	i	x	x	x	x	x
CCC(=NC1CCN(Cc2ccccc2)CC1)c1c(O)[nH]c(=O)[nH]c1=O	i	8.3%	-1.2%	-1.6%	-1.3%	-1.8%
CN(N=O)c1cc(O)ccc1O	100µM*	15.8µM*	0.6%	31.6µM*	u	u
CN(C)C1C(=O)C(C(N)=O)=C(O)[C@@]2(O)C(=O)C3=C(O)c4c(O)ccc(Cl)c4[C@](C)(O)C3CC12 (some centres not stated)	x	10µM*	-19.0%	-2.9%	-2.6%[3.08 µM]	-8.8%
Cc1ccc(O)cc1	i	-15.2%	-3.5%	5.0%	-1.2%[3.08 µM]	-1.8%
CCOC(=O)c1ccc(NC(=O)c2c(O)[nH]c(=O)[nH]c2=O)cc1	i	77.1%	u	-2.0%	12.6µM*	x
Oc1ccc([C@H](O)[C@@H]2CCCCN2)cc1O	i	x	0.7%[11.5 µM]	-0.3%[15.4 µM]	-0.3%[15.4 µM]	5.8%[11.5 µM]
